# This excerpt belongs to a sample that is enriched for the strongest signals.
# B1: EPL1 (Trichoderma atroviride), A0PCX2 (protein)
# chain: MQLSNLFKLALFTAAVSADTVSYDTGYDDASRSLTVVSCSDGTNGLITRYHWQTQGQIPRFPYIGGAQAVAGWNSPNCGTCWKLTYSGKTIYVLAIDHTAAGFNIGLDAMNALTNGNAVALGRVSATASQVAVSNCGL
# Key:
# Assay in all cases: glycan array binding signal (z-score within array); higher = stronger binding
# Details in all cases: glycan notation: IUPAC condensed, linker removed
# [1] = target: Fuc(a1-2)Gal(b1-3)GlcNAc6S
# Summary of the method: (§1)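 The binding signal is a Z-score computed within each array and averaged over linkers. Arrays of the same protein sequence at different concentrations or buffers were also averaged together. Data originate from 3228 arrays in the Consortium for Functional Glycomics database, kept only where the protein sequence was available.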
# [2] = target: Fuc(a1-2)Gal(b1-3)[Fuc(a1-4)]GlcNAc(b1-3)[Fuc(a1-3)[Gal(b1-4)]GlcNAc(b1-6)]Gal(b1-4)Glc
# Summary of the method: as §1
# [3] = target: Fuc(a1-2)Gal(b1-4)GlcNAc(b1-3)Gal(b1-4)GlcNAc(b1-2)Man(a1-3)[Fuc(a1-2)Gal(b1-4)GlcNAc(b1-3)Gal(b1-4)GlcNAc(b1-2)Man(a1-6)]Man(b1-4)GlcNAc(b1-4)GlcNAc
# Summary of the method: as §1
# [4] = target: Fuc(a1-2)Gal(b1-4)[Fuc(a1-3)]GlcNAc
# Summary of the method: as §1
# [5] = target: Fuc(a1-2)Gal6S(b1-3)GlcNAc
# Summary of the method: as §1
# [6] = target: Fuc(a1-2)[Gal(a1-3)]Gal(b1-3)GlcNAc(b1-2)Man(a1-3)[Fuc(a1-2)[Gal(a1-3)]Gal(b1-3)GlcNAc(b1-2)Man(a1-6)]Man(b1-4)GlcNAc(b1-4)[Fuc(a1-6)]GlcNAc
# Summary of the method: as §1
# [7] = target: Fuc(a1-2)[GalNAc(a1-3)]Gal(b1-4)[Fuc(a1-3)]GlcNAc(b1-3)GalNAc
# Summary of the method: as §1
# [8] = target: Fuc(a1-2)[GalNAc(b1-3)]Gal
# Summary of the method: as §1
# [9] = target: Fuc(a1-3)[Gal(b1-4)]GlcNAc(b1-2)Man
# Summary of the method: as §1
# [10] = target: Fuc(a1-3)[GalNAc(b1-4)]GlcNAc
# Summary of the method: as §1
# [11] = target: Fuc(a1-3)[GalNAc(b1-4)]GlcNAc6S
# Summary of the method: as §1
# Fuc(a1-4)GlcNAc = target: Fuc(a1-4)GlcNAc
# Summary of the method: as §1
# [12] = target: Gal(a1-3)Gal(b1-4)GlcNAc(b1-2)Man(a1-3)[Gal(a1-3)Gal(b1-4)GlcNAc(b1-2)Man(a1-6)]Man(b1-4)GlcNAc(b1-4)GlcNAc
# Summary of the method: as §1
# [13] = target: Gal(a1-3)Gal(b1-4)[Fuc(a1-3)]GlcNAc(b1-2)Man(a1-3)[Gal(a1-3)Gal(b1-4)[Fuc(a1-3)]GlcNAc(b1-2)Man(a1-6)]Man(b1-4)GlcNAc(b1-4)GlcNAc
# Summary of the method: as §1
# Gal(a1-3)GalNAc = target: Gal(a1-3)GalNAc
# Summary of the method: as §1
# [14] = target: Gal(b1-3)GlcNAc(b1-3)Gal(b1-4)Glc
# Summary of the method: as §1
# [15] = target: Gal(b1-3)GlcNAc(b1-3)Gal(b1-4)GlcNAc
# Summary of the method: as §1
# [16] = target: Gal(b1-3)GlcNAc(b1-3)Gal(b1-4)GlcNAc(b1-2)[Gal(b1-3)GlcNAc(b1-3)Gal(b1-4)GlcNAc(b1-6)]Man(a1-6)[Gal(b1-3)GlcNAc(b1-3)Gal(b1-4)GlcNAc(b1-2)Man(a1-3)]Man(b1-4)GlcNAc(b1-4)[Fuc(a1-6)]GlcNAc
# Summary of the method: as §1
# [17] = target: Gal(b1-3)[Fuc(a1-4)]GlcNAc(b1-6)GalNAc
# Summary of the method: as §1
# [18] = target: Gal(b1-4)GlcNAc(b1-2)[Gal(b1-4)GlcNAc(b1-4)]Man(a1-3)[Gal(b1-4)GlcNAc(b1-2)[Gal(b1-4)GlcNAc(b1-6)]Man(a1-6)]Man(b1-4)GlcNAc(b1-4)GlcNAc
# Summary of the method: as §1
# [19] = target: Gal(b1-4)GlcNAc(b1-3)Gal(b1-3)GlcNAc
# Summary of the method: as §1
# [20] = target: Gal(b1-4)GlcNAc(b1-3)Gal(b1-4)Glc
# Summary of the method: as §1
# [21] = target: Gal(b1-4)GlcNAc(b1-3)Gal(b1-4)GlcNAc(b1-3)Gal(b1-4)GlcNAc
# Summary of the method: as §1
# Gal3S(b1-3)GlcNAc = target: Gal3S(b1-3)GlcNAc
# Summary of the method: as §1
# Gal3S(b1-4)GlcNAc = target: Gal3S(b1-4)GlcNAc
# Summary of the method: as §1
# [22] = target: Gal3S(b1-4)[Fuc(a1-3)]GlcNAc
# Summary of the method: as §1
# Gal4S(b1-4)GlcNAc = target: Gal4S(b1-4)GlcNAc
# Summary of the method: as §1
# GalNAc(b1-4)GlcNAc = target: GalNAc(b1-4)GlcNAc
# Summary of the method: as §1
# [23] = target: GlcNAc(a1-4)Gal(b1-3)GlcNAc
# Summary of the method: as §1
# [24] = target: GlcNAc(a1-6)Gal(b1-4)GlcNAc
# Summary of the method: as §1
# [25] = target: GlcNAc(b1-2)[GlcNAc(b1-6)]Man(a1-6)[GlcNAc(b1-4)][GlcNAc(b1-2)Man(a1-3)]Man(b1-4)GlcNAc(b1-4)GlcNAc
# Summary of the method: as §1
# [26] = target: GlcNAc(b1-3)Gal(b1-4)GlcNAc(b1-3)Gal(b1-4)GlcNAc(b1-2)Man(a1-3)[GlcNAc(b1-3)Gal(b1-4)GlcNAc(b1-3)Gal(b1-4)GlcNAc(b1-2)Man(a1-6)]Man(b1-4)GlcNAc(b1-4)GlcNAc
# Summary of the method: as §1
# [27] = target: GlcNAc(b1-3)Gal(b1-4)GlcNAc(b1-3)Gal(b1-4)GlcNAc(b1-3)Gal(b1-4)GlcNAc(b1-2)Man(a1-3)[GlcNAc(b1-3)Gal(b1-4)GlcNAc(b1-3)Gal(b1-4)GlcNAc(b1-3)Gal(b1-4)GlcNAc(b1-2)Man(a1-6)]Man(b1-4)GlcNAc(b1-4)[Fuc(a1-6)]GlcNAc
# Summary of the method: as §1
# [28] = target: GlcNAc(b1-3)Gal(b1-4)GlcNAc(b1-3)Gal(b1-4)GlcNAc(b1-3)Gal(b1-4)GlcNAc(b1-2)[GlcNAc(b1-3)Gal(b1-4)GlcNAc(b1-3)Gal(b1-4)GlcNAc(b1-3)Gal(b1-4)GlcNAc(b1-6)]Man(a1-6)[GlcNAc(b1-3)Gal(b1-4)GlcNAc(b1-3)Gal(b1-4)GlcNAc(b1-3)Gal(b1-4)GlcNAc(b1-2)Man(a1-3)]Man(b1-4)GlcNAc(b1-4)[Fuc(a1-6)]GlcNAc
# Summary of the method: as §1
# [29] = target: Man(a1-2)Man(a1-2)Man(a1-3)Man
# Summary of the method: as §1
# MurNAc(b1-4)GlcNAc = target: MurNAc(b1-4)GlcNAc
# Summary of the method: as §1
# [30] = target: Neu5Ac(a2-3)Gal(b1-3)GlcNAc(b1-2)Man
# Summary of the method: as §1
# [31] = target: Neu5Ac(a2-3)Gal(b1-4)GlcNAc(b1-2)Man(a1-3)[GlcNAc(b1-4)][Neu5Ac(a2-3)Gal(b1-4)GlcNAc(b1-2)Man(a1-6)]Man(b1-4)GlcNAc(b1-4)GlcNAc
# Summary of the method: as §1
# [32] = target: Neu5Ac(a2-3)Gal(b1-4)GlcNAc(b1-6)[Neu5Ac(a2-3)Gal(b1-3)]GalNAc
# Summary of the method: as §1
# [33] = target: Neu5Ac(a2-3)Gal(b1-4)[Fuc(a1-3)]GlcNAc(b1-2)Man
# Summary of the method: as §1
# [34] = target: Neu5Ac(a2-3)Gal(b1-4)[Fuc(a1-3)]GlcNAc(b1-3)GalNAc
# Summary of the method: as §1
# [35] = target: Neu5Ac(a2-3)Gal(b1-4)[Fuc(a1-3)]GlcNAc(b1-6)[Neu5Ac(a2-3)Gal(b1-3)]GalNAc
# Summary of the method: as §1
# [36] = target: Neu5Ac(a2-3)GalNAc(b1-4)GlcNAc
# Summary of the method: as §1
# Neu5Ac(a2-6)Gal = target: Neu5Ac(a2-6)Gal
# Summary of the method: as §1
# [37] = target: Neu5Ac(a2-6)Gal(b1-4)GlcNAc(b1-2)Man(a1-3)[GlcNAc(b1-2)Man(a1-6)]Man(b1-4)GlcNAc(b1-4)GlcNAc
# Summary of the method: as §1
# [38] = target: Neu5Ac(a2-6)Gal(b1-4)GlcNAc(b1-2)Man(a1-6)[GlcNAc(b1-2)Man(a1-3)]Man(b1-4)GlcNAc(b1-4)GlcNAc
# Summary of the method: as §1
# [39] = target: Neu5Ac(a2-6)Gal(b1-4)GlcNAc(b1-2)Man(a1-6)[Man(a1-3)]Man(b1-4)GlcNAc(b1-4)GlcNAc
# Summary of the method: as §1
# [40] = target: Neu5Ac(a2-6)Gal(b1-4)GlcNAc(b1-3)Gal(b1-4)GlcNAc(b1-3)Gal(b1-4)GlcNAc(b1-2)Man(a1-3)[Neu5Ac(a2-6)Gal(b1-4)GlcNAc(b1-3)Gal(b1-4)GlcNAc(b1-3)Gal(b1-4)GlcNAc(b1-2)Man(a1-6)]GalNAc
# Summary of the method: as §1
# [41] = target: Neu5Ac(a2-6)Gal(b1-4)GlcNAc(b1-3)Gal(b1-4)[Fuc(a1-3)]GlcNAc(b1-3)Gal(b1-4)[Fuc(a1-3)]GlcNAc
# Summary of the method: as §1
# [42] = target: Neu5Ac(a2-6)Gal(b1-4)GlcNAc6S
# Summary of the method: as §1
# Neu5Gc(a2-3)Gal(b1-4)Glc = target: Neu5Gc(a2-3)Gal(b1-4)Glc
# Summary of the method: as §1
# [43] = target: Neu5Gc(a2-3)Gal(b1-4)GlcNAc(b1-3)Gal(b1-4)GlcNAc(b1-2)Man(a1-3)[Neu5Gc(a2-3)Gal(b1-4)GlcNAc(b1-3)Gal(b1-4)GlcNAc(b1-2)Man(a1-6)]Man(b1-4)GlcNAc(b1-4)GlcNAc
# Summary of the method: as §1
# [44] = target: Neu5Gc(a2-8)Neu5Ac(a2-3)Gal(b1-4)GlcNAc
# Summary of the method: as §1
binder,measurement,setting,value
B1,glycan array binding signal (z-score),[1],-0.466
same,glycan array binding signal (z-score),[2],-0.315
same,glycan array binding signal (z-score),[3],-0.05
same,glycan array binding signal (z-score),[4],0.212
same,glycan array binding signal (z-score),[5],-0.249
same,glycan array binding signal (z-score),[6],0.105
same,glycan array binding signal (z-score),[7],21.1
same,glycan array binding signal (z-score),[8],-0.54
same,glycan array binding signal (z-score),[9],0.185
same,glycan array binding signal (z-score),[10],0.203
same,glycan array binding signal (z-score),[11],-0.245
same,glycan array binding signal (z-score),Fuc(a1-4)GlcNAc,3.1
same,glycan array binding signal (z-score),[12],0.847
same,glycan array binding signal (z-score),[13],0.929
same,glycan array binding signal (z-score),Gal(a1-3)GalNAc,-0.034
same,glycan array binding signal (z-score),[14],1.82
same,glycan array binding signal (z-score),[15],-0.163
same,glycan array binding signal (z-score),[16],0.678
same,glycan array binding signal (z-score),[17],-0.249
same,glycan array binding signal (z-score),[18],0.128
same,glycan array binding signal (z-score),[19],-0.08
same,glycan array binding signal (z-score),[20],-0.362
same,glycan array binding signal (z-score),[21],0.071
same,glycan array binding signal (z-score),Gal3S(b1-3)GlcNAc,0.668
same,glycan array binding signal (z-score),Gal3S(b1-4)GlcNAc,0.311
same,glycan array binding signal (z-score),[22],-0.154
same,glycan array binding signal (z-score),Gal4S(b1-4)GlcNAc,0.422
same,glycan array binding signal (z-score),GalNAc(b1-4)GlcNAc,1.34
same,glycan array binding signal (z-score),[23],0.056
same,glycan array binding signal (z-score),[24],-0.234
same,glycan array binding signal (z-score),[25],-0.514
same,glycan array binding signal (z-score),[26],0.862
same,glycan array binding signal (z-score),[27],0.866
same,glycan array binding signal (z-score),[28],0.127
same,glycan array binding signal (z-score),[29],-0.108
same,glycan array binding signal (z-score),MurNAc(b1-4)GlcNAc,-0.51
same,glycan array binding signal (z-score),[30],-0.068
same,glycan array binding signal (z-score),[31],-0.469
same,glycan array binding signal (z-score),[32],-0.379
same,glycan array binding signal (z-score),[33],-0.347
same,glycan array binding signal (z-score),[34],1.06
same,glycan array binding signal (z-score),[35],0.767
same,glycan array binding signal (z-score),[36],-0.428
same,glycan array binding signal (z-score),Neu5Ac(a2-6)Gal,-0.387
same,glycan array binding signal (z-score),[37],-0.298
same,glycan array binding signal (z-score),[38],-0.056
same,glycan array binding signal (z-score),[39],-0.436
same,glycan array binding signal (z-score),[40],0.008
same,glycan array binding signal (z-score),[41],-0.291
same,glycan array binding signal (z-score),[42],0.855
same,glycan array binding signal (z-score),Neu5Gc(a2-3)Gal(b1-4)Glc,-0.246
same,glycan array binding signal (z-score),[43],0.362
same,glycan array binding signal (z-score),[44],-0.344

# Reference: the supplement of paper PMC8728848
